40 molecules from the supplement of paper PMC12350171 can be followed below.

Each structure is given as a SMILES string. Where a name gives a salt, the structure may show the parent alone.
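Note: active when median AUC fell below 0.1.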

In one experiment the test system is P. vulgatus WT. Briefly: growth AUC normalised to DMSO control (median) (fraction of control); higher = less growth inhibition, active = hit call of the paper. To be noted: 20 µM. In short, it runs like this:
(§1)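 Area under the growth curve, calculated by the trapezoidal rule up to entry into stationary phase, was normalised to vehicle wells on the same plate. Strains had been passaged twice overnight without oxygen and then grown in mGAM in 96-well plates from OD578 0.01, each with an approved-drug library compound at 20 μM in 1% DMSO. OD578 was read hourly over 24 h in an anaerobic incubator, and the median of three biological replicates is given.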
Take `COc1ccc2[nH]c([S+]([O-])Cc3ncc(C)c(OC)c3C)nc2c1` (configuration not stated) [Omeprazole]: the “growth AUC normalised to DMSO control” value was 1.03 (inactive).

Consider `CC(=O)Oc1ccccc1C(=O)Oc1ccccc1C(=O)O` [Acetylsalicylsalicylic acid], for which the “growth AUC normalised to DMSO control” value is 1.04 (inactive).

As to `NCCCC(O)(P(=O)(O)O)P(=O)(O)O` [Alendronate sodium], the “growth AUC normalised to DMSO control” value was 1.06 (inactive).

`O=C1Nc2ccc(Cl)cc2[C@@](C#CC2CC2)(C(F)(F)F)O1` [Efavirenz]: the “growth AUC normalised to DMSO control” value is 0.752 (inactive).

For `CC(=O)O[C@]1(C(C)=O)CC[C@H]2[C@@H]3C=C(Cl)C4=CC(=O)[C@@H]5C[C@@H]5[C@]4(C)[C@H]3CC[C@@]21C` [Cyproterone acetate], the “growth AUC normalised to DMSO control” value is 0.907 (inactive).

With `COc1ccc(C(=O)NCc2ccc(OCCN(C)C)cc2)cc1OC` [Itopride], the “growth AUC normalised to DMSO control” value is 1.06 (inactive).

On to `O=C(c1ccc(F)cc1)C1CCN(CCn2c(=O)[nH]c3ccccc3c2=O)CC1` [Ketanserin tartrate hydrate], for which the “growth AUC normalised to DMSO control” value is 1.05 (inactive).

Regarding `C[C@]12C[C@H](O)[C@H]3[C@@H](CCC4=CC(=O)CC[C@@]43C)[C@@H]1CC[C@@H]2C(=O)CO` [Corticosterone], the “growth AUC normalised to DMSO control” value is 1.01 (inactive).

For the molecule `C[N+](C)(CCOc1ccccc1)Cc1ccccc1.O=C([O-])c1cc2ccccc2cc1O` [Bephenium hydroxynaphthoate], the “growth AUC normalised to DMSO control” value was 0.991 (inactive).

As to `Cc1cnc(C(=O)O)c[n+]1[O-]` [Acipimox], the “growth AUC normalised to DMSO control” value is 0.994 (inactive).

Regarding `COc1ccc2c(c1)c(CC(=O)OCC(=O)O)c(C)n2C(=O)c1ccc(Cl)cc1` [Acemetacin], the “growth AUC normalised to DMSO control” value is 0.866 (inactive).

`CN(C)CCC[C@@]1(c2ccc(F)cc2)OCc2cc(C#N)ccc21` [Escitalopram oxalate]: the “growth AUC normalised to DMSO control” value was 1 (inactive).

For the molecule `CNCCCC12CCC(c3ccccc31)c1ccccc12` [Maprotiline hydrochloride], the “growth AUC normalised to DMSO control” value is 0.985 (inactive).

In the case of `CCN(CC)CCOC(=O)C1(C2CCCCC2)CCCCC1` [Dicyclomine hydrochloride], the “growth AUC normalised to DMSO control” value was 1.02 (inactive).

As for `CNCC(O)c1ccc(OC(=O)C(C)(C)C)c(OC(=O)C(C)(C)C)c1` (configuration not stated) [Dipivefrin hydrochloride], the “growth AUC normalised to DMSO control” value was 1.03 (inactive).

For the molecule `Cc1ncc([N+](=O)[O-])n1CC(C)O` (configuration not stated) [Secnidazole], the “growth AUC normalised to DMSO control” value was 0.0204 (active).

As for `COc1cc(OC)c(C(=O)CCCN2CCCC2)c(OC)c1` [Buflomedil hydrochloride], the “growth AUC normalised to DMSO control” value is 0.994 (inactive).

Turning to `Cc1cc(NC(=O)C2=C(O)c3ccccc3S(=O)(=O)N2C)no1` [Isoxicam], the “growth AUC normalised to DMSO control” value was 0.975 (inactive).

`CCN(CC)CCNC(=O)c1cc(Br)c(N)cc1OC` [Bromopride]: the “growth AUC normalised to DMSO control” value is 1.01 (inactive).

Turning to `NCCCC[C@H](N[C@@H](CCc1ccccc1)C(=O)O)C(=O)N1CCC[C@H]1C(=O)O` [Lisinopril], the “growth AUC normalised to DMSO control” value was 1.04 (inactive).

With `COCCCC/C(=N\OCCN)c1ccc(C(F)(F)F)cc1` [Fluvoxamine maleate], the “growth AUC normalised to DMSO control” value is 0.963 (inactive).

Regarding `CCN(CC)C(=O)N1CCN(C)CC1` [Diethylcarbamazine citrate], the “growth AUC normalised to DMSO control” value is 0.978 (inactive).

As to `C[C@@H]1[C@H](O)[C@@H](C)/C=C/C=C/C=C/C=C/C=C/C=C/C=C/[C@H](O[C@@H]2O[C@H](C)[C@@H](O)[C@H](N)[C@@H]2O)C[C@@H]2O[C@](O)(C[C@@H](O)C[C@@H](O)[C@H](O)CC[C@@H](O)C[C@@H](O)CC(=O)O[C@H]1C)C[C@H](O)[C@H]2C(=O)O` [Amphotericin B], the “growth AUC normalised to DMSO control” value is 1.1 (inactive).

In the case of `Cn1c(=O)c2c(ncn2CC(=O)O)n(C)c1=O` [Acefylline], the “growth AUC normalised to DMSO control” value was 0.996 (inactive).

Regarding `Cc1ccccc1C(OCCN(C)C)c1ccccc1` (configuration not stated) [Orphenadrine hydrochloride], the “growth AUC normalised to DMSO control” value is 0.992 (inactive).

On to `O=C(Nc1ccc([N+](=O)[O-])cc1Cl)c1cc(Cl)ccc1O` [Niclosamide], for which the “growth AUC normalised to DMSO control” value is 0.0167 (active).

Take `COc1ccc(OC)c(C(O)CNC(=O)CN)c1` (configuration not stated) [Midodrine hydrochloride]: the “growth AUC normalised to DMSO control” value was 1.02 (inactive).

The next experiment has as its system S. enterica typhimurium WT. Described as above. To be noted: 20 µM. In short, it runs like this: as §1
Take `Cc1cc2c(cc1S(N)(=O)=O)S(=O)(=O)CCC2` [Meticrane]: the “growth AUC normalised to DMSO control” value was 1.02 (inactive).

Take `CCCC(CCC)C(=O)O` [Valproic acid]: the “growth AUC normalised to DMSO control” value is 1 (inactive).

`CNCCC(Oc1ccc(C(F)(F)F)cc1)c1ccccc1` (configuration not stated) [Fluoxetine hydrochloride]: the “growth AUC normalised to DMSO control” value was 1.01 (inactive).

Consider `Cc1nnc(SCC2=C(C(=O)O)N3C(=O)[C@@H](NC(=O)Cn4cnnn4)[C@H]3SC2)s1` [Cefazolin sodium salt], for which the “growth AUC normalised to DMSO control” value is 0.00709 (active).

On to `Clc1cc(Cl)c(OCC#CI)cc1Cl` [Haloprogin], for which the “growth AUC normalised to DMSO control” value was 1.04 (inactive).

`O=C(O)/C=C/c1ccc(Cn2ccnc2)cc1` [Ozagrel hydrochloride]: the “growth AUC normalised to DMSO control” value is 1 (inactive).

Turning to `CC(=O)OCC(=O)NCCCOc1cccc(CN2CCCCC2)c1` [Roxatidine acetate hydrochloride], the “growth AUC normalised to DMSO control” value is 0.994 (inactive).

For the molecule `O=C(O)CNC(=O)C(CS)Cc1ccccc1` (configuration not stated) [Thiorphan], the “growth AUC normalised to DMSO control” value was 0.997 (inactive).

As for `CCCCOC(=O)c1ccc(O)cc1` [Butylparaben], the “growth AUC normalised to DMSO control” value is 0.994 (inactive).

In the case of `Cc1ccc(S(=O)(=O)NC(=O)NN2CCCCCC2)cc1` [Tolazamide], the “growth AUC normalised to DMSO control” value was 1.01 (inactive).

On to `COc1cc2nc(N3CCN(C(=O)C4COc5ccccc5O4)CC3)nc(N)c2cc1OC` (configuration not stated) [Doxazosin mesylate], for which the “growth AUC normalised to DMSO control” value was 0.994 (inactive).

As for `CC(Oc1ccccc1)C(=O)N[C@@H]1C(=O)N2[C@@H]1SC(C)(C)[C@@H]2C(=O)O` (some centres not stated) [Phenethicillin potassium salt], the “growth AUC normalised to DMSO control” value is 1 (inactive).

On to `Nc1ccccc1S(N)(=O)=O` [o-Sulfanilamide], for which the “growth AUC normalised to DMSO control” value was 1.01 (inactive).

For the molecule `COc1ccc2[nH]c([S+]([O-])Cc3ncc(C)c(OC)c3C)nc2c1` (configuration not stated) [Omeprazole], the “growth AUC normalised to DMSO control” value is 1 (inactive).

For `CC(=O)Oc1ccccc1C(=O)Oc1ccccc1C(=O)O` [Acetylsalicylsalicylic acid], the “growth AUC normalised to DMSO control” value was 0.999 (inactive).

Turning to `NCCCC(O)(P(=O)(O)O)P(=O)(O)O` [Alendronate sodium], the “growth AUC normalised to DMSO control” value was 1 (inactive).

Turning to `O=C1Nc2ccc(Cl)cc2[C@@](C#CC2CC2)(C(F)(F)F)O1` [Efavirenz], the “growth AUC normalised to DMSO control” value is 1 (inactive).

Regarding `CC(=O)O[C@]1(C(C)=O)CC[C@H]2[C@@H]3C=C(Cl)C4=CC(=O)[C@@H]5C[C@@H]5[C@]4(C)[C@H]3CC[C@@]21C` [Cyproterone acetate], the “growth AUC normalised to DMSO control” value is 1 (inactive).

With `COc1ccc(C(=O)NCc2ccc(OCCN(C)C)cc2)cc1OC` [Itopride], the “growth AUC normalised to DMSO control” value is 1.02 (inactive).

For `O=C(c1ccc(F)cc1)C1CCN(CCn2c(=O)[nH]c3ccccc3c2=O)CC1` [Ketanserin tartrate hydrate], the “growth AUC normalised to DMSO control” value is 1.02 (inactive).

Regarding `C[C@]12C[C@H](O)[C@H]3[C@@H](CCC4=CC(=O)CC[C@@]43C)[C@@H]1CC[C@@H]2C(=O)CO` [Corticosterone], the “growth AUC normalised to DMSO control” value is 1.02 (inactive).

With `C[N+](C)(CCOc1ccccc1)Cc1ccccc1.O=C([O-])c1cc2ccccc2cc1O` [Bephenium hydroxynaphthoate], the “growth AUC normalised to DMSO control” value is 0.989 (inactive).

For `Cc1cnc(C(=O)O)c[n+]1[O-]` [Acipimox], the “growth AUC normalised to DMSO control” value was 1.01 (inactive).

`COc1ccc2c(c1)c(CC(=O)OCC(=O)O)c(C)n2C(=O)c1ccc(Cl)cc1` [Acemetacin]: the “growth AUC normalised to DMSO control” value is 0.993 (inactive).

Regarding `CN(C)CCC[C@@]1(c2ccc(F)cc2)OCc2cc(C#N)ccc21` [Escitalopram oxalate], the “growth AUC normalised to DMSO control” value was 0.989 (inactive).

Turning to `CNCCCC12CCC(c3ccccc31)c1ccccc12` [Maprotiline hydrochloride], the “growth AUC normalised to DMSO control” value was 0.997 (inactive).

For the molecule `CCN(CC)CCOC(=O)C1(C2CCCCC2)CCCCC1` [Dicyclomine hydrochloride], the “growth AUC normalised to DMSO control” value is 0.999 (inactive).

Take `CNCC(O)c1ccc(OC(=O)C(C)(C)C)c(OC(=O)C(C)(C)C)c1` (configuration not stated) [Dipivefrin hydrochloride]: the “growth AUC normalised to DMSO control” value was 1.02 (inactive).

As to `Cc1ncc([N+](=O)[O-])n1CC(C)O` (configuration not stated) [Secnidazole], the “growth AUC normalised to DMSO control” value was 1.01 (inactive).

In the case of `COc1cc(OC)c(C(=O)CCCN2CCCC2)c(OC)c1` [Buflomedil hydrochloride], the “growth AUC normalised to DMSO control” value was 0.995 (inactive).

On to `Cc1cc(NC(=O)C2=C(O)c3ccccc3S(=O)(=O)N2C)no1` [Isoxicam], for which the “growth AUC normalised to DMSO control” value was 0.991 (inactive).

In the case of `CCN(CC)CCNC(=O)c1cc(Br)c(N)cc1OC` [Bromopride], the “growth AUC normalised to DMSO control” value is 1.01 (inactive).

Take `NCCCC[C@H](N[C@@H](CCc1ccccc1)C(=O)O)C(=O)N1CCC[C@H]1C(=O)O` [Lisinopril]: the “growth AUC normalised to DMSO control” value was 1.01 (inactive).

`COCCCC/C(=N\OCCN)c1ccc(C(F)(F)F)cc1` [Fluvoxamine maleate]: the “growth AUC normalised to DMSO control” value was 0.991 (inactive).

Turning to `CCN(CC)C(=O)N1CCN(C)CC1` [Diethylcarbamazine citrate], the “growth AUC normalised to DMSO control” value was 0.999 (inactive).

As for `C[C@@H]1[C@H](O)[C@@H](C)/C=C/C=C/C=C/C=C/C=C/C=C/C=C/[C@H](O[C@@H]2O[C@H](C)[C@@H](O)[C@H](N)[C@@H]2O)C[C@@H]2O[C@](O)(C[C@@H](O)C[C@@H](O)[C@H](O)CC[C@@H](O)C[C@@H](O)CC(=O)O[C@H]1C)C[C@H](O)[C@H]2C(=O)O` [Amphotericin B], the “growth AUC normalised to DMSO control” value was 1.01 (inactive).

As for `Cn1c(=O)c2c(ncn2CC(=O)O)n(C)c1=O` [Acefylline], the “growth AUC normalised to DMSO control” value is 0.996 (inactive).

On to `Cc1ccccc1C(OCCN(C)C)c1ccccc1` (configuration not stated) [Orphenadrine hydrochloride], for which the “growth AUC normalised to DMSO control” value was 0.983 (inactive).

Regarding `O=C(Nc1ccc([N+](=O)[O-])cc1Cl)c1cc(Cl)ccc1O` [Niclosamide], the “growth AUC normalised to DMSO control” value was 0.992 (inactive).

For the molecule `COc1ccc(OC)c(C(O)CNC(=O)CN)c1` (configuration not stated) [Midodrine hydrochloride], the “growth AUC normalised to DMSO control” value is 1.02 (inactive).
